Measurements: PubChem BioAssay AID488913 (National Center for Advancing Translational Sciences (NCATS), 2010)
Inconclusive results are not listed. Active and inactive are the calls of the source. Calls come from the whole dose curve; as a rule, active = well fitted inhibition curve with a large enough effect; inconclusive = small, poorly fitted or top-dose-only effect, or effect the other way; inactive = no such curve, though single readings can be large or run the other way.

Experiment: Confirmation Concentration-Response Assay for lipid storage modulators: for probe SAR
From the text: NIH Molecular Libraries Probe Production Centers Network [MLPCN] NIH Chemical Genomics Center [NCGC] MLPCN Grant: 1 R03 MH085686-01 Assay Submitter (PI): Beller, Mathias; Max-Planck-Institut fur Biophysikalische Chemie NCGC Assay Overview: Storing lipids as a reservoir for energy or the anabolism of elementary metabolites is a common feature of probably all cells and is conserved from bacteria to humans. The universal cellular lipid storage organelle is the so-called lipid storage droplet (LD). Although ubiquitous, LDs share a simple structure composed of a hydrophobic core that harbors the storage lipids, which is shielded by a droplet-specific phospholipid monolayer to which proteins are attached. The current model of LD biogenesis involves an incorporation of the lipid core into the membrane leaflets of the endoplasmic reticulum (ER) followed by a subsequent budding-like maturation of a LD, which ultimately pinches off. Once released, LD volume can increase by localized lipogenesis or fusion of existing droplets. Storage lipids are re-mobilized enzymatically by lipase activity. Lipase regulation in the adipocyte is heavily studied and involves multiple components including catecholamine signaling, the LD-associated proteins Perilipin and comparative gene identification-58 (CGI-58) and at least two lipases named hormone sensitive lipase (HSL) and adipocyte triglyceride lipase (ATGL). LD regulation outside of the adipocyte is poorly understood and only few components are known. However, there is an urgent need to learn more about ectopic fat depots as mislocalized storage of lipids, for example in the liver or muscle, is an eminent health problem associated with insulin resistance or the metabolic syndrome. We developed a laser-scanning cytometer assay to enable 1,536-well screening and combined the results of the small molecules screen with an RNAi database based on lipid storage.
We dispensed 4 uL of cells at 1.25 x 10^6 cells/mL into LoBase Aurora COC 1,536-well plates (black walled, clear bottom) with a bottle-valve solenoid-based dispenser (Aurora) to obtain 5,000 cells/well. Triacsin C (Sigma-Aldrich T-4540), an inhibitor of long-chain fatty acyl CoA synthetase that blocks synthesis of triglycerides, was used as a positive control for lipid under-storage. […] Fluorescence was detected by excitation of the fluorophores with a 488-nm laser on an Acumen Explorer (TTP Lab Tech). […] Cells were detected using channel 3 (575- 640 nm) with 5-um width and 100-um depth filters. The ratio of the total intensity in PMT channel 1 over total intensity of channel 3 was also calculated. […]

Row | Compound | Potency
1 | CCOc1ccc(CCNC(=O)c2cc3sccc3n2Cc2ccc(F)cc2F)cc1OCC | 56 nM (active)
2 | CCC/C=C/C/C=C/C=C/C=N/NN=O | 791 nM (active)
3 | CCOc1ccc(CCNC(=O)c2ccccc2)cc1OCC | inactive
4 | CCOC(=O)C1CCN(C(=O)C2(NC(=O)Nc3ccccc3Cl)CCCC2)CC1 | 787 nM (active)
